Assay outcomes deposited in PubChem by several laboratories.
Shown are actives, neighbours in structure and some others; about 2.2% of the full set was active somewhere.
Cardiac RTF inh – cardiac RTF calcium desensitization. P19429+P45379. IANBD-labeled cardiac RTF, Ca2+ fluorescence. inhibition, % at 7.15 µM. 340,000 compounds, 0.12% hits. AID 493244;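 active = inhibition above the mean inhibition of all tested compounds plus 3 SD, cut at about 17% in these data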;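 also: assay run at fixed EC70 calcium of 1.6 mM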
RTF Ca sens act – increases calcium sensitivity of human cardiac regulated thin filaments | P19429+P45379 | IANBD-labeled TnC RTF fluorescence at EC20 calcium; 0% EC20 calcium, 100% full calcium | activation, % at 7.2 µM | 340,000 compounds, 0.24% hits | AID 493008;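 active = activation above the mean over all tested compounds plus 3 SD, cut at about 30% in these data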;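 also: rise in fluorescence read as greater calcium sensitivity of cardiac thin filaments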
Myeloid diff MLP – myeloid differentiation induction. AID 624256. ER-HoxA9 myeloid progenitors, lysozyme-GFP differentiation, flow cytometry. 360,000 compounds, 1% hits. calls only at 10 µM;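 active = normalized GFP-positive differentiation at or above the plate's own cutoff, the solvent-only control mean plus 3 SD; inconclusive = no clear call, values can overlap the other calls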;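 also: cells exposed to compound for four days before flow analysis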
CRFBP-R2 agonist – agonists of human CRF-binding protein/CRF-R2 receptor complex. AID 588473. 350,000 compounds, 0.46% hits. HEK293 CRF-R2/CRF-BP, calcium dye fluorescence (FLIPR); percent of saturating CRF peptide response. activation, % at 13.2 µM;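 active = activation of at least 50%, plus an integration ratio under a set limit after plate pattern correction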
CRFBP-R2 block – antagonists of CRF-binding protein/CRF-R2 receptor complex | AID 588475 | HEK293 CRF-R2/CRF-BP, CRF-induced calcium fluorescence | 350,000 compounds, 0.59% hits | inhibition, % at 11.8 µM;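 active = inhibition of the ligand-induced calcium signal above about 50% at the single tested concentration, limit read from the data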
Myeloid diff CP1 – promotes myeloid progenitor differentiation; 2,300 compounds, 2% hits; shares compounds with Myeloid diff MLP; calls only; AID 651706; ER-HoxA9 myeloid progenitors, GFP/Mac1 double-positive flow;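 active = share of green or green-and-red cells above 9 and 9% in run 1 or 4 and 3% in run 2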
GFP autofluor – compound fluorescence in myeloid differentiation counter-screen; AID 651707; fluorescence response, % (concentration not given with the values); 2,300 compounds, 7.4% hits; shares compounds with Myeloid diff MLP; ER-HoxA9 myeloid progenitors, no estrogen, GFP autofluorescence flow cytometry; vehicle wells 0%, positive control 100%;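 active = over 5% cells positive for green fluorescent reporter, or over 2% positive for both it and APC stain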
A number is an active result; – = inactive; ? = inconclusive; · = no result given; + = active, no number.

SMILES	Cardiac RTF inh	RTF Ca sens act	Myeloid diff MLP	CRFBP-R2 agonist	CRFBP-R2 block	Myeloid diff CP1	GFP autofluor
CC(NC(=O)c1ccc([N+](=O)[O-])o1)C12CC3CC(CC(C3)C1)C2 (stereo not drawn)	–	–	+	–	–	·	·
Cc1cc(C)c(SSc2nnnn2-c2ccccc2)c(C)c1	·	·	–	–	–	·	·
CCn1c(C(=O)N2CCCC(C(=O)NCCc3ccc(C)cc3)C2)cc2sccc21 (stereo not drawn)	–	–	–	–	–	–	–
Oc1[nH]c2ccccc2c1N=Nc1nc(Nc2ccccc2)nc(N2CCOCC2)n1	–	–	–	–	–	·	·
COc1ccc(N/C=C2/CCCCC2=O)cc1	–	–	–	–	–	–	–
COc1ccc(/C=C2\C(=O)NC(=S)N2C(=O)c2ccc(F)cc2)cc1	–	–	–	–	–	·	·
CN1/C(=C\P(=O)(N(C)C)N(C)C)C(C)(C)c2ccccc21	–	–	+	–	–	–	82
CCCCC(=O)N(C)c1c(CC)nc2c(OCc3cc(Cl)cc(Cl)c3)cccn12	·	·	–	·	·	·	·
O=C1NC(=S)NC(=O)C1=Cc1ccccc1C(=O)O	–	–	–	–	–	·	·
CC(c1ccccc1)N1C(=O)CC(Sc2ncccc2C(=O)O)C1=O (stereo not drawn)	–	–	·	–	–	–	–
CSc1nc(-c2ccco2)cc(C(F)(F)F)c1C#N	–	–	–	–	–	·	·
Cc1ccc(S(=O)(=O)N(C)C)cc1NC(=O)CN1C(=O)NC2(CCCc3ccccc32)C1=O (stereo not drawn)	–	–	–	–	–	·	·
COc1ccc(C)cc1NC(=O)n1ncc2cc(Cl)ccc21	–	–	+	–	–	+	–
CCC(C)[C@H](NC(=O)[C@@H]1Cc2c([nH]c3ccccc23)C2c3ccccc3C(=O)N21)C(=O)NCC1CCCO1 (stereo partly drawn)	–	–	+	–	–	–	–
O=C(Nc1cccc(-c2cn3c(n2)SCC3)c1)c1ccc2c(c1)OCO2	–	–	–	–	–	·	·
Cc1cc(NC(=O)Cn2nc(C(=O)O)c3ccccc3c2=O)ccc1Br	–	–	–	–	–	·	·
CSc1ncc(CN2CCc3c([nH]c4ccccc34)C2c2cccc(O)c2)cn1 (stereo not drawn)	–	–	–	–	–	·	·
COc1ccc(C(=O)Nc2cccc(C(=O)N/N=C/c3ccc(OC)cc3OC)c2)cc1	–	–	–	–	–	–	–
CC(C)(C)NC(=O)NC(=O)COC(=O)c1cc[n+]([O-])cc1	–	–	–	–	–	·	·
CCOC(=O)c1c(C)c(C(=O)Nc2cc(OC)ccc2OC)c(C)n1CC	–	–	+	–	–	–	–
CC(C)c1ccc(/C=C(\c2nc3ccccc3[nH]2)S(=O)(=O)c2ccccc2)cc1	–	–	+	–	–	–	–
Cc1onc(-c2c(Cl)cccc2Cl)c1C(=O)NCc1ccc(S(N)(=O)=O)cc1	–	–	–	–	–	–	–
O=C(Nc1ccc(S(=O)(=O)N2CCCCC2)cc1)C1CCCN(C(=O)c2ccc(Cl)cc2)C1 (stereo not drawn)	–	–	–	–	–	–	–
CCN(CC)S(=O)(=O)c1cccc(C(=O)Nc2ccc3c(c2)OCO3)c1	–	–	–	–	54.8	–	–
CC(C)(C)c1ccc(C2=CC(c3ccccc3F)n3ncnc3N2)cc1 (stereo not drawn)	–	–	–	–	–	·	·
SMILES	Cardiac RTF inh	RTF Ca sens act	Myeloid diff MLP	CRFBP-R2 agonist	CRFBP-R2 block	Myeloid diff CP1	GFP autofluor
Cc1ccc(S(=O)(=O)N(C)Cc2cc3ccccc3[nH]c2=O)cc1	–	–	–	–	–	–	–
c1cc2nncn2nc1N1CCCC1	–	–	–	–	–	·	·
CCCNC(=O)C1(C)CCN(C(=O)c2cc(F)cc(F)c2)C1 (stereo not drawn)	·	·	–	·	·	·	·
COc1ccc(N=Nc2ccc(O)c3ncccc23)cc1	–	–	?	–	–	·	·
Cc1ccc(S(=O)(=O)N2[C@@H](c3ccc4c(c3)OCO4)C(C(=O)O)=C[C@H]2CC2CCCC2)cc1	–	–	+	–	–	–	–
COc1ccc(/C=C/C(=O)N2CCN(c3ccccn3)CC2)cc1	–	–	–	–	–	·	·
Cc1ccc(S(=O)(=O)N2[C@H](CC(=O)c3cccs3)OC[C@@H]2C(C)C)cc1	·	·	–	·	·	·	·
COc1cccc(CN(C)C(=O)/C=C/c2ccc(S(=O)(=O)N3CCCCCC3)cc2)c1	–	–	–	–	–	·	·
CC(NC(=O)C12CC3CC(CC(C3)C1)C2)C(=O)NN=Cc1ccc([N+](=O)[O-])o1 (stereo not drawn)	–	–	–	–	–	·	·
Cn1c(=O)c2cc(NC(=O)CCc3ccc(O)cc3)ccc2n1Cc1cccc(C(F)(F)F)c1	·	·	+	·	·	–	–
O=C(Nc1ccccc1)c1sccc1Oc1ccc([N+](=O)[O-])cc1F	–	–	–	–	64	·	·
CCOC(=O)N1CCN(C(=O)CSc2ccc3nnc(CCNC(=O)c4ccc(OC)cc4)n3n2)CC1	–	–	–	–	–	·	·
Nc1nc2ncc(-c3ccsc3)c(N)n2n1	–	–	–	–	–	·	·
CC(C)c1ccc(NC(=S)NN2CCOCC2)cc1	–	–	–	83.1	50.3	·	·
CN(N=Nc1cccc([N+](=O)[O-])c1)c1ccccc1	–	–	–	–	–	·	·
Cc1ccccc1S(=O)(=O)Cc1ccc(C(=O)NCCCN(C)Cc2ccccc2)o1	–	–	–	–	–	·	·
CC1CCCC(C)N1/N=C/c1ccc(C#N)cc1 (stereo not drawn)	–	–	–	–	–	·	·
O=C(COC(=O)c1cccnc1Cl)Nc1ccc2c(c1)OCCO2	–	–	+	–	–	–	–
COC(=O)c1ccc(NC(=O)Nc2ccccc2C)cc1	–	–	–	–	–	–	–
COc1cc(/C=C2/SC(=S)N(Cc3ccccc3)C2=O)ccc1OCC(=O)O	–	–	–	–	–	·	·
CC1CCN(S(=O)(=O)c2ccc(C(C)C)cc2)CC1	–	–	+	90.3	–	–	41.2
COc1cc(/C=C2\SC(=O)N(Cc3ccc(F)cc3)C2=O)cc([N+](=O)[O-])c1O	–	–	–	–	–	·	·
CCOC(=O)C1=C(O)/C(=C/c2cc(OC)c(O)c(OC)c2)SC1=Nc1ccc(OC)cc1	–	–	–	–	–	–	23
CCCNC(=O)CN1C(=O)NC(CCSC)C1=O (stereo not drawn)	–	–	–	–	–	·	·
Cc1cc(C)cc(OCCCC(=O)O)c1	–	–	–	–	–	·	·
Cc1ccc2cccc(NC(=S)NC(=O)c3ccccc3)c2n1	–	–	–	–	–	–	–
CC12C(=O)N(c3ccc(OC(=O)c4ccco4)cc3)C(=O)C1C1c3ccccc3C2c2ccccc21 (stereo not drawn)	–	–	–	–	–	·	·
CN(Cc1cc2ccccc2[nH]c1=O)S(=O)(=O)c1ccccc1	–	–	–	–	–	·	·
O=C(O)Cn1ncn(-c2ccc(OC(F)(F)F)cc2)c1=O	–	–	–	–	–	·	·
